In PubChem BioAssay (NCATS):
Results filed as inconclusive are left out. Calls of active or inactive are those of the source. Unless noted, calls come from the whole dose curve; as a rule, active = well fitted curve in the direction sought with a large enough effect; inconclusive = small, poorly fitted or top-dose-only effect, or another doubt; inactive = no such curve, though single readings can be large; an effect the other way counts as inactive or inconclusive.

Key:
[1] = qHTS for Inhibitors of Plasmodium falciparum (DD2) proliferation (AID 504314);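 note: parasite DNA measured by SYBR Green fluorescence after red cell lysis; plate controls were DMSO vehicle for no effect and artemisinin wells for full effect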; conditions: P. falciparum Dd2 in erythrocytes, SYBR Green growth, 72 h; series mostly up to 6.11 µM
Method in brief: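 Fluorescence read-out (ex 485/em 535 nm) of SYBR Green-stained parasite DNA quantifies intraerythrocytic growth. Cultures at 0.3% parasitemia and 2.5% hematocrit were treated for 72 h; data normalized to DMSO and 0.29 uM artemisinin wells.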

[2] = qHTS for Inhibitors of Plasmodium falciparum (GB4) proliferation (AID 504315);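 note: 0% = DMSO vehicle and -100% = 0.29 µM artemisinin control; nearly all actives have a fitted effect of over 50% in size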; conditions: P. falciparum GB4 in erythrocytes, SYBR Green DNA, 72 h; series mostly up to 6.7 µM
Method in brief: (§1)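 Erythrocytes infected with P. falciparum line (0.3% parasitemia, 2.5% hematocrit final) incubated with compounds 72 h at 37 °C, 5% CO2; SYBR Green lysis buffer added, fluorescence read next day. Normalized to 0.29 uM artemisinin and DMSO.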

[3] = qHTS for Inhibitors of Plasmodium falciparum (7G8) proliferation (AID 504316);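 note: 0% = DMSO vehicle and -100% = 0.29 µM artemisinin full kill; nearly all actives have a fitted effect of over 65% in size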; conditions: P. falciparum 7G8 in erythrocytes, SYBR Green DNA, 72 h; series mostly up to 6.7 µM
Method in brief: as §1

[4] = qHTS for Inhibitors of Plasmodium falciparum (HB3) proliferation (AID 504318);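 note: 0% = DMSO vehicle and -100% = artemisinin control; nearly all actives have a fitted effect of over 60% in size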; conditions: P. falciparum HB3 in erythrocytes, SYBR Green DNA, 72 h; series mostly up to 7.21 µM
Method in brief: as §1

[5] = Cytotoxicity counterscreen for inhibitors of SARS-CoV-2 cell entry (AID 1645845; calls by dose curve; note: % is set by controls: 0 for no effect and ±100 for the full control effect; nearly all actives have a fitted effect of over 50% in size); conditions: cell viability (SARS-CoV-2 entry assay cells); series mostly up to 57.1 µM
Method in brief: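 Expi293F/hACE2 cells seeded overnight; cpd pin-transferred in DMSO, 1 h preincubation, + media, 48 h 37 C 5% CO2; ATPLite 1step luminescence; normalized to cells and no cells.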

[6] = Primary qHTS to identify inhibitors of SARS-CoV-2 cell entry (AID 1645846; calls by dose curve; note: nearly all actives have a fitted effect of over 45% in size); conditions: SARS-CoV-2 pseudovirus cell entry assay, luminescence; activity change, negative = inhibition: at 57.1 µM (top of the series) unless noted; series mostly up to 57.1 µM
Method in brief: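 Data are normalized to wells receiving SARS-CoV-2-S pseudoparticles and those given bald particles. Entry signal was luciferase luminescence in stable hACE2 Expi293F cells, 48 hr post-infection, after 1 hr compound pretreatment.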

[7] = qHTS Assay for Identifying Gametocytocidal Compounds (AID 743244);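 note: % is set by controls: 0 for no effect and ±100 for the full control effect; actives lower the fluorescent signal which means gametocytes are killed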; conditions: P. falciparum 3D7 stage III-V gametocytes, alamarBlue, 72 h; max response: hits give low values
Method in brief: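 A resazurin-based viability read-out was applied to mature P. falciparum gametocytes: 72 h compound treatment, then 24 h dye incubation, with falling fluorescence signalling gametocytocidal effect.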

COC(=O)[C@@]1(C=C2c3ccccc3[C@@H](OC)[C@@H]2C)[C@@H]2Oc3ccccc3[C@@H]21
inactive: outcome [1] | outcome [2] | outcome [3] | Potency [4]

COC(=O)[C@]12C[C@@H]3CCN(C(=O)N[C@@H]1c1ccccc1)[C@@]32C
inactive: outcome [1] | outcome [2] | outcome [3] | Potency [4]

COC(=O)C1=C2CCO[C@H]2[C@@H]2[C@@H](C)[C@H](OC)c3ccccc3[C@@H]12
inactive: outcome [1] | outcome [2] | outcome [3] | Potency [4]

COC(=O)[C@@]1(C=C[C@@H](C)[C@H](OC)c2ccccc2Br)[C@@H]2Oc3ccccc3[C@@H]21
inactive: outcome [1] | outcome [2] | outcome [3] | Potency [4]

COc1ccc(-c2cnc3c(-c4cccc5ncccc45)cnn3c2)cc1
inactive: Potency [5] | Potency [6]

C=C(C)C(=O)CP(=O)(OCC)OCC
inactive: outcome [1] | outcome [2] | outcome [3] | Potency [4]

COc1cc(S(C)(=O)=O)ccc1Nc1nc2ccc(-c3ccc(NC(=O)[C@H](C)c4ccc(F)cc4)cc3)cn2n1
inactive: Potency [5]

COc1cc([C@@H]2c3cc4c(cc3[C@@H](O)[C@H]3COC(=O)[C@H]23)OCO4)cc(OC)c1O
inactive: max response [7] 5.77%

CO[C@@H]1c2ccccc2[C@H]2C(C(=O)O)c3c(n(C)c4ccccc34)[C@H]2[C@H]1C (some centres not stated)
inactive: outcome [1] | outcome [2] | outcome [3]
